# Screening data as filed in PubChem.
# Hits are enriched below; roughly 7.8% of the tested compounds scored in any of these assays.
# VACV mCherry inh: vaccinia inhibition (mCherry reporter). Vaccinia virus mCherry reporter infection, fluorescence. Potency, µM (series often up to 36.5 µM), without a hit: top-dose activity change, negative = inhibition, most hits filed as inhibitors. 0.63% of 310,000 active; calls by dose curve; tested in A549 cells; also: potency is read from the fitted curve at half-maximal effect; nearly all actives have a fitted effect of over 35% in size
# VACV Venus inh: inhibitors of vaccinia virus (Venus reporter). Vaccinia virus Venus reporter expression, fluorescence. Potency, µM (doses to about 36.5 µM), for the others: at the highest dose activity change, negative = inhibition, hits mostly inhibitors. 0.46% of 330,000 active. AID 720580; calls by dose curve; tested in A549 cells; also: potency is read from the fitted curve at half-maximal effect; nearly all actives have a fitted effect of over 30% in size
# HCV inh: blocks hepatitis C virus. Potency, µM (highest dose often 41.8 µM), for inactives: top-dose activity change, negative = inhibition, hits mostly inhibitors. AID 651820. 3.4% of 340,000 active. Huh7.5.1 HCVcc-Cre infection, luciferase reporter, 44 h; active = well fitted inhibition curve with a large enough effect; inconclusive = small, poorly fitted or top-dose-only effect, or another doubt; inactive = no such curve, though single readings can be large or run the other way; also: potency is read from the fitted curve at half-maximal effect
#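 Cells seeded at 1,000/well and cultured 4 h, then compounds added followed by HCVcc-Cre virus (~0.5 moi). After 44 h further culture, luciferase substrate was added, plates held 15 min at room temperature, and luminescence read for 15 sec.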
# Marburg entry inh: Marburg virus entry inhibition. Marburg virus pseudotyped entry inhibition, cell reporter. Potency, µM (titrated, usually from 37.8 µM), inactives show at the highest dose activity change, negative = inhibition, hits mostly inhibitors. 1.8% of 300,000 active; calls by dose curve; tested in HEK293 cells; also: potency is read from the fitted curve at half-maximal effect
# HCMV inh: human cytomegalovirus inhibition. HFF cells, HCMV-luciferase reporter, 72 h; hits give low values. activity change, negative = inhibition, % at 57.5 µM. 4.5% of 410,000 active. AID 1259415; in the data active = activity change below about -60%; inconclusive = no clear call, values can overlap the other calls; inactive = above about -39%
#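 Inhibition of viral replication was scored as loss of reporter luminescence in HFFs infected with HCMV-luciferase (MOI 1 PFU/cell) for 72 h; compounds tested at 2 doses, normalized to buffer and Salinomycin controls.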
# Lassa entry inh: Lassa virus entry inhibition | Lassa virus pseudotype entry inhibition, cell reporter | Potency, µM (series often up to 37.9 µM), for the others: at the highest dose activity change, negative = inhibition, usual class: inhibitors | AID 540256 | 1.2% of 300,000 active; calls by dose curve; tested in HEK293 cells; also: potency is read from the fitted curve at half-maximal effect; nearly all actives have a fitted effect of over 50% in size
# The depositor's hits bear a star; i = inactive; ? = inconclusive; / = not tested or not shown; ! = not active in a repeat; [ ] = another dose, or the depositor's remark. % is scaled to controls: 0 for no effect and ±100 for the full control effect.
SMILES,VACV mCherry inh,VACV Venus inh,HCV inh,Marburg entry inh,HCMV inh,Lassa entry inh
COc1ccccc1CN1CCC(CNC(=O)c2cnn(-c3ccc(Cl)cc3)c2C2CCN(C(=O)OC(C)(C)C)CC2)CC1,?,-23%,/,/,-108*,?
ClC1=C(Cl)C(Cl)=C(Cl)C1=C/C=C/c1ccccc1,/,/,8.9µM*,/,?,/
O=c1c2cccnc2[nH]c(=S)n1CCCN1CCN(c2ccc(F)cc2)CC1,/,/,-5%,4.6µM*,-24,5.8µM*
CN(C)c1ccc(/C=C/c2ccnc3ccccc23)cc1,14%,15%,/,/,/,/
OC[C@H]1O[C@H](c2ccccc2)C=C[C@H]1OCc1cccc(Br)c1,/,/,/,-11%[14.2 µM],/,/
c1ccc(-c2ccc3c(c2)c2c4n3CCN=C4CCC2)cc1,/,/,?,26µM*,-15,-5%
COCCNC(=O)CCn1c(=O)[nH]c2cc(OC)c(OC)cc2c1=O,-8%,0%,/,9%[46.1 µM],2,6%[46.1 µM]
CCN(CC)C(=O)c1oc2ccc(S(=O)(=O)N3CC(C)CC(C)C3)cc2c1C (stereo unspecified),-11%,-12%,3.5µM*,?,-88*,?
Nc1cc(-c2ccc(Br)cc2)nn1S(=O)(=O)c1ccccc1,-14%,-13%,6%,-1%,?,1%
CCCCCc1nc2c(c(=O)c3ccccc3n2C)c(=O)n1C1CCCCCC1,-6%,-12%,?,?,?,16µM*
CCc1ccc(S(=O)(=O)c2nnn3c2nc(NCCNC(C)=O)c2cc(Cl)ccc23)cc1,-17%,-13%,/,-25%[46.1 µM],6,/
COc1ccc2[nH]c(C)c(CCNc3ccc(C(F)(F)F)cc3[N+](=O)[O-])c2c1,-15%,-14%,-9%,2.5µM*,-20,-2%
C(=N\Nc1nncc2ccccc12)/c1ccccc1,-11%,-3%,14%,12%,200,?
COC(=O)C1=CN(Cc2ccccc2)C=C(C(=O)OC)C1c1cc(F)ccc1F,-14%,-6%,-23%,-36%,-23,7.1µM*
COC(=O)c1sccc1S(=O)(=O)N(CC(=O)NCc1ccc(C)cc1)c1ccc(Cl)cc1,-13%,-15%,/,/,-5,?
COc1ccc(CN2CCC(CNS(=O)(=O)c3cccc(C(F)(F)F)c3)CC2)cc1,-19%,-8%,11µM*,?,-37,/
COC(=O)[C@@H]1[C@@H](CO)[C@@H]2Cn3c(ccc(Br)c3=O)[C@H]1N2S(=O)(=O)c1cn(C)cn1,/,/,/,/,65,/
CC(=O)NC(Cc1ccc(I)cc1)C(=O)NCC(N)C(=O)c1ccccc1 (stereo unspecified),-3%,-19%,/,/,/,/
Cc1cccc(NC(=O)c2ccccc2-c2ccccc2)c1,-12%,-12%,-6%,-13%[46.1 µM],-104*,3%
CN(CCC#N)C(=O)COC(=O)c1c2c(nc3ccccc13)/C(=C\c1ccco1)CC2,?,-21%,13µM*,?,?,?
CCc1ccc(C(c2ccccc2)c2c(C)[nH]c3ccccc23)s1 (stereo unspecified),-13%,-13%,/,/,-62*,4%[46.1 µM]
O=C(NCc1ccccc1)c1nc2ccccc2nc1-c1ccc(F)cc1,/,/,/,/,18,/
COc1ccc(NC(=O)c2c(-c3ccc(C)cc3)nnc3ccccc23)cc1Cl,-3%,-5%,/,/,0,-4%[46.1 µM]
CC(C)Oc1ccc(C(=O)NCC2Cc3cc(F)cc(-c4cnccn4)c3O2)cc1 (stereo unspecified),-6%,7%,/,/,/,/
N#Cc1ccc(CN2CCN(C(=O)c3ccc(S(=O)(=O)NCc4ccco4)cc3)CC2)cc1,/,/,6.3µM*,/,0,/
SMILES,VACV mCherry inh,VACV Venus inh,HCV inh,Marburg entry inh,HCMV inh,Lassa entry inh
CCOP(=O)(OCC)C(CC)N1CCOCC1 (stereo unspecified),/,3%,10%,21%[46.1 µM],-25,22%
Cc1ccccc1OCC(=O)Nc1nnc(-c2ccncc2)s1,-9%,-18%,11%,22%[46.1 µM],-93*,-1%[46.1 µM]
Nc1[nH]n2c(=O)c3c(nc2c1N=Nc1ccccc1)CCCC3,/,?,-13%,-6%[46.1 µM],?,?
c1coc(C2Nc3ccccc3-c3nc4ccccc4n32)c1 (stereo unspecified),?,?,13µM*,?,36,?
Cc1ccc(C)c(N(C)C(=O)C2CCN(c3ncnc4c3nc3n4CCCCC3)CC2)c1,-11%,-16%,/,/,13,?
N#CC1=C2SCN(c3ccc(F)cc3)CN2C(=O)CC1c1cccc(F)c1 (stereo unspecified),12%,0%,-1%,/,-93*,/
OCCNc1nc2ccccc2nc1NCCO,-25%,3%,-12%,-2%[46.1 µM],8,-4%[46.1 µM]
Cc1cc(C)c(C)c(S(=O)(=O)Nc2ccc3cn[nH]c3c2)c1C,/,/,13µM*,/,-84*,/
Cc1ccc(-n2nc3c(N4CCC(C(=O)NCc5ccccc5C)CC4)nnc(C)c3c2C)cc1,/,/,6.3µM*,/,/,/
COCCCNCCOCCOc1ccc(Cl)cc1C(C)(C)C,?,?,?,5.8µM*,?,?
Cc1ccc(NC(=O)c2c(C)oc3ncn(C)c(=O)c23)cc1F,4%,7%,/,/,25,10%[46.1 µM]
COc1ccc(C(=O)O/N=C(\N)Cc2ccc(Cl)cc2)cc1OC,/,?,32µM*,?,?,11µM*
CCC(=O)N1c2ccccc2CC1C(=O)NCCc1ccc(OC)c(OC)c1 (stereo unspecified),1%,-5%,/,/,14,5%[46.1 µM]
CC(=O)c1ccc(NC(=O)Nc2ccccc2)cc1,-12%,-7%,-4%,?,89,8.2µM*
Cc1cc(C(=O)COC(=O)C2=NNC(=O)CC2)c(C)n1-c1ccccc1,/,/,20%,6%,0,-12%
COCCSc1ccccc1C(=O)Nc1ccc([N+](=O)[O-])cc1OC,/,/,?,/,80,/
CC(=O)Nc1cc(-c2cccc(C(=O)NCCO)c2)cn2c(-c3cccc(C(F)(F)F)c3)cnc12,?,?,/,/,-24,/
N=C1C(c2nc3ccccc3s2)=C(O)CN1C1CCCCC1,/,/,10%,/,-4,/
O=C(Oc1cccc(C(=S)N2CCOCC2)c1)c1ccc([N+](=O)[O-])cc1[N+](=O)[O-],5.6µM*,?,13%,5%[46.1 µM],-8,-1%
CCc1ccc(CN(C)C(=O)CCc2nc3ccccc3n(-c3ccc(OC)cc3)c2=O)cc1,?,?,?,10µM*,-68*,14µM*
COc1ccc(C2CC(c3cccc(F)c3)=NN2c2ccc(S(N)(=O)=O)cc2)cc1 (stereo unspecified),?,-29%,?,0%,4,/
